From PubChem BioAssay
Dicer processing = inhibitors of Dicer pre-microRNA processing, primary screen, biochemical, cat-ELCCA, chemiluminescence. Endoribonuclease Dicer (Homo sapiens), Q9UPY3. cat-ELCCA pre-miR-21 Dicer processing; stronger effect = higher value. z-score at 25 µM. 6% of 47,000 active. AID 1347074, 2019; in the data active means z-score above about 3, passing the limit was not always enough;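 further: plate controls were vehicle for no effect and no enzyme for full effect; higher signal means more uncleaved substrate so more Dicer inhibition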
Target sequence (Q9UPY3 whole entry, looked up): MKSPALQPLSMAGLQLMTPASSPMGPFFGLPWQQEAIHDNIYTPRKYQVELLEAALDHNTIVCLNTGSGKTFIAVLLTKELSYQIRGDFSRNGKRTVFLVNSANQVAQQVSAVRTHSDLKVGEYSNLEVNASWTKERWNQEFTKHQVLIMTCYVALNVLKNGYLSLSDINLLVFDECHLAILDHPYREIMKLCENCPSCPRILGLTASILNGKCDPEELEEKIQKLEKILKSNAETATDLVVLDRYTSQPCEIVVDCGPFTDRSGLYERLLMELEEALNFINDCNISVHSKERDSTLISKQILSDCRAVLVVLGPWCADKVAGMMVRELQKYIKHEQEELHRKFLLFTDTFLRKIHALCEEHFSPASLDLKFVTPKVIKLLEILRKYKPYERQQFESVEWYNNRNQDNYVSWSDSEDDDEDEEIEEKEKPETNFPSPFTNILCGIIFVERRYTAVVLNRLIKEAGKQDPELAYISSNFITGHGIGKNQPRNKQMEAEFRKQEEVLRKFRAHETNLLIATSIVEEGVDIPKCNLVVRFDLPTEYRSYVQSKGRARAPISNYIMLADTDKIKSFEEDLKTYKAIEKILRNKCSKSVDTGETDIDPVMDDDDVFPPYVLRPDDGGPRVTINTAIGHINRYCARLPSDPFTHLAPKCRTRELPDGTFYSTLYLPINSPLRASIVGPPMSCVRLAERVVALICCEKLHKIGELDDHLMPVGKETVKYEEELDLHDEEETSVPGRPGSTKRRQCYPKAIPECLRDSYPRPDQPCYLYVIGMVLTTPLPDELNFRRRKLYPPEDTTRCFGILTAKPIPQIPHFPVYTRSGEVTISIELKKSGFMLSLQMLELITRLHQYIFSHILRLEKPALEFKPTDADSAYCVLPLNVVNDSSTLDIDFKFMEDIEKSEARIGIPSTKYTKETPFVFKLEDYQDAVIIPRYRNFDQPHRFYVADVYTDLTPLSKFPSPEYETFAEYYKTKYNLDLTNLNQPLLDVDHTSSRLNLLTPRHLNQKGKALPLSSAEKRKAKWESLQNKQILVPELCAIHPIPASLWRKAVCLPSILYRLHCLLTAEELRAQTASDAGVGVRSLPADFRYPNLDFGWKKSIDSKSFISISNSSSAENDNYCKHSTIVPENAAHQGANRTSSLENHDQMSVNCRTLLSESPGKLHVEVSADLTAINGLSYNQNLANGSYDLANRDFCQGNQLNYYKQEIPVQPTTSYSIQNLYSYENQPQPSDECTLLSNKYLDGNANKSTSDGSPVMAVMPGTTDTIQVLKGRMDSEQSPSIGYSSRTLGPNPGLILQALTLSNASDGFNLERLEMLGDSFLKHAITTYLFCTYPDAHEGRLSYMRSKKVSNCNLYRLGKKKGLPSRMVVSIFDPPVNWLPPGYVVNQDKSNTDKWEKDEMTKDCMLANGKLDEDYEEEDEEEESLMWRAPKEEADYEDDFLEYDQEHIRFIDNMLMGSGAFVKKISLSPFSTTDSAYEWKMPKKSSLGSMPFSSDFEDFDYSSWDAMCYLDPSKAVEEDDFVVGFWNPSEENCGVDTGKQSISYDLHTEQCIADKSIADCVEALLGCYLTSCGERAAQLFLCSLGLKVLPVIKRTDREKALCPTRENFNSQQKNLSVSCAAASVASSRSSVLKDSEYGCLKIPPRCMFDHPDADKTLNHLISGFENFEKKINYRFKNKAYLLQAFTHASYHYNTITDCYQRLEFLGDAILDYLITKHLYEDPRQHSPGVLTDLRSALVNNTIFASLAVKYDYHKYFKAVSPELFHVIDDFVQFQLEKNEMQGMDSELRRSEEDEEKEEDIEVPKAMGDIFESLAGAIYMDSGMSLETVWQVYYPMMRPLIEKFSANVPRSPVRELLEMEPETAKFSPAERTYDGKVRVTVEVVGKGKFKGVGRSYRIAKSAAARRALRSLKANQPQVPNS
An asterisk follows results filed as active. The sample as a whole holds a higher share of hits than the screen did.

SMILES	Dicer processing
CN1/C(=C\c2cc[n+](C)cc2)Sc2ccccc21	1.6
NC1=C(c2ccccc2)C(=O)c2ccccc21	0.29
CN1CCN(Cc2c(O)ccc3c(=O)c(-c4ccccc4)coc23)CC1	2
COc1ccc(Cl)cc1NC(=O)Nc1nnc(C2CC2)s1	-0.31
O=c1[nH]c2c(cnn2-c2ccccc2)c(=O)n1-c1ccc(Cl)c(Cl)c1	2.3
c1ccc2[nH]c(CN3CCCCC3)nc2c1	-0.54
Cc1n(CC(=O)c2ccc(F)cc2)c2ccccc2[n+]1C	4.8*
O=C(/C=C/Sc1nc2ccccc2o1)c1ccc(Cl)cc1	2.4
Cc1ccc(CN2C(=O)C(O)(CC(=O)c3ccc(C)o3)c3cc(Cl)ccc32)cc1 (stereo not given)	3.7*
O=c1oc(-c2ccccc2Cl)nc2ccc(I)cc12	2.7
Cn1c(Oc2ccc(Br)cc2)nc2c1c(=O)n(Cc1ccc(Br)cc1)c(=O)n2C	1.2
O=S1(=O)CC(c2ccccc2)CS(=O)(=O)C1CCN1CCOCC1 (stereo not given)	-1.4
COc1ccc(S(=O)(=O)NCc2ccncc2)cc1Br	-1.6
O=C1CSC(=S)N1CCc1ccc(Cl)cc1	-1.2
C/C(=C\C#N)NC(=O)c1nccnc1C(=O)O	4.6*
CN1CCN(/C=N/c2ncc(C(F)(F)F)cc2Cl)CC1	-0.33
CC(C)(C)NC(=S)N/N=C/c1c(Cl)cccc1Cl	-2
CC(C)CNc1nc(Oc2ccc(=O)n(-c3ccccc3)n2)nc(N2CCOCC2)n1	3.6*
C=C(C)Cc1c(COC)nc(SCC2CC2)[nH]c1=O	11
CN(C)c1ccc(C2/C(=C(\O)c3ccc(F)cc3)C(=O)C(=O)N2Cc2cccnc2)cc1 (stereo not given)	0.74
Cc1ccc(-c2nc(NC(=O)COc3ccc(Cl)cc3Cl)sc2C)cc1Cl	2.1
O=C(NCCc1ccccc1)c1cnn2c1NC(c1ccc(Br)cc1)CC2C(F)(F)F (stereo not given)	-0.32
CC1(C)CC(=O)C2=C(C1)c1c(ccc3ncccc13)NC2c1cccc(O)c1 (stereo not given)	0.35
Fc1cccc(Cl)c1CSc1nnc(-n2cccc2)s1	2.6
CCc1ccc2nc3c(cc2c1)c(=O)n(C)c(=O)n3C	3.2
SMILES	Dicer processing
O=C(O)c1ccc(S(=O)(=O)c2cc(Cl)ccc2Cl)c([N+](=O)[O-])c1	-1.5
Cc1cc(=O)[nH]c(SCC(=O)C(C)(C)C)n1	0.9
COc1ccc(COC(=O)C2=C(C)NC3=C(C(=O)CC(C)(C)C3)C2c2ccc(OC)cc2)cc1 (stereo not given)	3.5*
COc1ccccc1N1C(=O)C2C3c4ccccc4C(c4ccccc43)C2C1=O (stereo not given)	-0.08
COc1ccc(/C(O)=C2/C(=O)C(=O)N(CC3CCCO3)C23C(=O)N(C)c2ccccc23)cc1C (stereo not given)	2.2
Nc1ccc(-c2nc3ccccc3[nH]2)cc1	-0.71
COc1cccc(-c2nnc(SCc3cccc(Cl)c3)o2)c1	-0.19
CCOC(=O)c1sc(SC)c2c1CC(c1ccccc1)CC2=O (stereo not given)	3.7*
Cc1ccc(-c2cc3nc(-c4ccco4)cc(C(F)(F)F)n3n2)cc1	-1.3
CC(Sc1nc2ncnc(N)c2[nH]1)C(=O)O (stereo not given)	-0.55
Cc1ccc(-c2nnc3c4ccccc4c(C)nn23)cc1S(=O)(=O)N1CCC(C)CC1	5.5*
CC(C)CCn1c(=O)[nH]c2ccccc21	0.96
O=C1SC(c2ccccc2)=N/C1=C/c1ccc(C(F)(F)F)cc1	-1.4
Fc1ccccc1CN1CCN(CCCc2ccccc2)CC1	2.5
COCCCNC(=S)Nc1c(C)cccc1C	-1.4
COC(=O)c1ccc(NC2SC(=O)N(c3ccccc3)C2=O)cc1 (stereo not given)	0.49
CCN(CCS(=O)(=O)c1ccccc1)S(=O)(=O)c1ccc(Cl)cc1	-4.4
CC12CN3CC(C)(CN(C1)C3c1c(O)ccc3ccccc13)C2 (stereo not given)	0.38
N#C/C(=C\NCc1ccccn1)S(=O)(=O)c1ccc(Cl)cc1	-0.88
COc1ccccc1NC(=S)NCC(C)(C)C(=O)O	-0.71
Cc1cc(C)c(C#N)c(SC(C(=O)Nc2ccc(C(C)C)cc2)c2ccccc2)n1 (stereo not given)	-1.3
Cc1cc(C)c2c(=O)[nH]c(SCC(=O)N3CCCCC3)nc2n1	5.8*
C=CC[n+]1ccc(/C=C2\Sc3ccccc3N2C)c2ccccc21	0.83
CSC(=Nc1cccc(C(F)(F)F)c1)N1CCCC1	2.4
O=C(NC(=O)C1CCCCC1)c1ccccc1O	-1.8
SMILES	Dicer processing
COc1ccc(-c2nnc3c4cnn(-c5ccc(C)cc5)c4ncn23)cc1	0.4
c1ccc2c(c1)nc(NCc1ccncc1)n2CCN1CCOCC1	2.5
O=C(C1=NNCC1c1ccccc1)c1ccccc1 (stereo not given)	-0.12
O=C1/C(=C/c2cccs2)CCCc2ccccc21	0.41
C=CCn1c2ccccc2n2ncnc12	1.5
CN(Cc1ccccc1)C(=O)Nc1ccccc1	3.7*
COC(=O)c1c(NC(=O)COc2cccc(Br)c2)sc2c1C(C(=O)OC)CC2 (stereo not given)	-0.79
COc1cc(C2c3c(oc4ccc(F)cc4c3=O)C(=O)N2Cc2ccc(C)cc2)ccc1O (stereo not given)	4.8*
O=C(O)/C=C/C(=O)Nc1ccc(C(=O)O)c(O)c1	4.7*
CSc1ccc([N+](=O)[O-])cc1C(=O)/C=C/N(C)C	6.2*
CC(C)(C)C1CCC(OC(=O)Cn2cnc([N+](=O)[O-])n2)CC1 (stereo not given)	3.1*
COc1ccc(C2C3=C(CC(C)(C)CC3=O)Nc3c2ccc2ccccc32)cc1OC (stereo not given)	-0.42
CC(=O)n1cc(/C=C2/N=C(c3ccccc3)OC2=O)c2ccccc21	3*
Cc1ccc(-c2cc(O)cc3sc(=O)oc23)cc1Cl	5.3*
Cc1cc(C)c2c(c1)-c1cc(C)nn1C(c1ccc3c(c1)OCO3)N2 (stereo not given)	1.2
Cc1ccc(S(=O)(=O)Nc2cccc3cccc(Br)c23)cc1	3.1*
COCCCNC(=O)C(=O)NCc1ccco1	-1.2
COc1ccccc1OCC(=O)N(Cc1cccs1)C1CCS(=O)(=O)C1 (stereo not given)	0.96
CC(C)C(=O)NNc1nc2c(c(=O)n(C)c(=O)n2C)n1Cc1ccc(Cl)cc1	-1.2
CCOc1ccc(/C=C/c2nc(-c3ccc(OC)c(OC)c3)no2)cc1OCC	5.2*
O=C(O)CNc1n[nH]c(=O)[nH]c1=O	-0.93
CN(C)CCCN(Cc1ccc2c(c1)OCO2)C(=O)NC1CCCCC1	4.7*
Cc1cccc(Cl)c1Nc1ncnc(N)n1	7.2
COc1ccccc1N1CCN(C(=O)C(C)Nc2ccccn2)CC1 (stereo not given)	-0.48
CCOC(=O)C1=CNc2ccccc2N=C1N	-0.57
SMILES	Dicer processing
O=C1CCC2C(=O)N(Cc3ccccc3)C(=O)C2C1 (stereo not given)	2.4
C=CCOC(=O)C1=C(C)NC2=C(C(=O)CCC2)C1c1cc(OC)c(OC)cc1Br (stereo not given)	0.89
O=S(=O)(NCCc1ccccn1)c1ccc(-c2ccccn2)s1	-1.4
Cc1nn2c3c(cnc2c1-c1ccc(Cl)cc1)C(=O)CC(c1cccs1)C3 (stereo not given)	-0.48
CCCCc1n(CC(=O)c2ccccc2)c2ccccc2[n+]1C	0.12
O=C1CSC(=Nc2cccc(F)c2)N1Cc1ccccc1Cl	-0.35
CCOC(=O)c1cnc(NNC(=O)c2ccccc2F)nc1C(F)(F)F	1.9
O=C(OCc1ccccc1)c1sc2ccccc2c1Cl	-0.41
CN(n1cnc2ccsc2c1=O)S(=O)(=O)c1ccc(Cl)cc1	0.02
CCCCCOc1ccc(C2c3c(oc4ccccc4c3=O)C(=O)N2c2nccs2)cc1 (stereo not given)	-0.24
